Results taken from PubChem BioAssay AID1159580 (chemical genetic matrix, 2015).
“And” between values parts separate entries of the source, which are not always exact repeats. Equal entries are not always repeated. Screen size: about 5,500 compounds; about 2,000 (36%) were called active. About 18% were inconclusive and are not listed. No stated cut-off is given here; in the data, active means normalized growth mostly below about 0.91 (no sharp cut-off); inconclusive means no clear call, values can overlap the other calls; inactive means mostly above about 0.92. Some of the results follow.

Assay: chemical genetic growth profiling, strain panel (AID 1159580);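 further: tested at 20 µM; growth read once vehicle control cultures reached saturation at 30 °C; 1 = growth at the plate median or of vehicle wells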
Settings: S. cerevisiae deletion strains, growth OD

Measured: normalized growth

O=C(O)c1cc(=O)c2ccccc2[nH]1
inactive: locus YAL013W, strain DEP1, stronger effect = lower value 0.991 and 1.01 | locus YAL021C, strain ccr4, stronger effect = lower value 0.96 | locus YAL026C, strain drs2, stronger effect = lower value 0.986 | locus YAL030W, strain snc1, stronger effect = lower value 0.987 | locus YAL040C, strain CLN3, stronger effect = lower value 0.998 | locus YBL061C, strain skt5, stronger effect = lower value 0.972 | locus YBR009C, strain hhf1, stronger effect = lower value 0.979 | locus YBR021W, strain FUR4, stronger effect = lower value 1.02 | locus YBR023C, strain chs3, stronger effect = lower value 0.98 | locus YBR171W, strain sec66, stronger effect = lower value 0.975 | locus YBR229C, strain ROT2, stronger effect = lower value 0.96 | locus YBR231C, strain swc5, stronger effect = lower value 0.998 | locus YBR279W, strain paf1, stronger effect = lower value 0.992 | locus YCL011C, strain gbp2, stronger effect = lower value 0.986 | locus YCL016C, strain dcc1, stronger effect = lower value 0.981 | locus YCL029C, strain bik1, stronger effect = lower value 0.989 | locus YCL061C, strain MRC1 (second series), stronger effect = lower value 0.992 | locus YCL061C, strain MRC1, stronger effect = lower value 0.983 | locus YCL069W, strain vba3, stronger effect = lower value 0.993 | locus YCR088W, strain abp1, stronger effect = lower value 0.987 | locus YDL005C, strain med2, stronger effect = lower value 0.975 | locus YDL035C, strain GPR1, stronger effect = lower value 0.998 | locus YDL040C, strain nat1, stronger effect = lower value 0.988 | locus YDL074C, strain BRE1, stronger effect = lower value 0.986 | locus YDL101C, strain DUN1, stronger effect = lower value 0.964 | locus YDL134C, strain PPH21, stronger effect = lower value 0.972 | locus YDL185W, strain tfp1, stronger effect = lower value 0.979 | locus YDL192W, strain arf1, stronger effect = lower value 0.991 | locus YDR001C, strain nth1, stronger effect = lower value 0.991 | locus YDR069C, strain doa4, stronger effect = lower value 0.97 | locus YDR101C, strain arx1, stronger effect = lower value 0.993 | locus YDR137W, strain rgp1, stronger effect = lower value 1.02 | locus YDR150W, strain NUM1, stronger effect = lower value 0.975 and 1.01 | locus YDR159W, strain sac3, stronger effect = lower value 0.962 | locus YDR162C, strain NBP2, stronger effect = lower value 0.99 | locus YDR195W, strain ref2 0.968 | locus YDR297W, strain sur2, stronger effect = lower value 0.985 | locus YDR318W, strain mcm21, stronger effect = lower value 0.99 | locus YDR334W, strain swr1, stronger effect = lower value 0.984 | locus YDR335W, strain msn5, stronger effect = lower value 0.99 | locus YDR363W, strain ESC2, stronger effect = lower value 0.981 | locus YDR388W, stronger effect = lower value 0.997 | locus YDR392W, strain spt3, stronger effect = lower value 0.963 | locus YDR502C, strain sam2, stronger effect = lower value 0.995 | locus YEL003W, strain gim4, stronger effect = lower value 0.988 | locus YEL037C, strain rad23, stronger effect = lower value 0.99 | locus YEL061C, strain CIN8 (second series), stronger effect = lower value 0.993 | locus YEL061C, strain CIN8, stronger effect = lower value 0.992 | locus YER002W, strain NOP16, stronger effect = lower value 0.98 | locus YER015W, strain faa2, stronger effect = lower value 0.984 | locus YER016W, strain bim1, stronger effect = lower value 0.987 | locus YER110C, stronger effect = lower value 0.978 | locus YER111C, strain swi4, stronger effect = lower value 0.983 | locus YER155C, strain BEM2 (second series), stronger effect = lower value 0.981 | locus YER155C, strain BEM2, stronger effect = lower value 0.997 | locus YER167W, strain BCK2, stronger effect = lower value 1 | locus YFR010W, strain ubp6, stronger effect = lower value 0.977 | locus YGL078C, strain dbp3, stronger effect = lower value 0.987 | locus YGL086W, strain mad1, stronger effect = lower value 0.998 | locus YGL167C, strain pmr1, stronger effect = lower value 0.973 | locus YGL173C, strain kem1, stronger effect = lower value 0.986 | locus YGL227W, strain vid30, stronger effect = lower value 0.984 | locus YGL240W, strain doc1, stronger effect = lower value 0.987 | locus YGL248W, strain PDE1, stronger effect = lower value 0.977 | locus YGL253W, strain hxk2, stronger effect = lower value 0.988 | locus YGR078C, strain PAC10, stronger effect = lower value 0.999 and 0.983 | locus YGR135W, strain pre9, stronger effect = lower value 0.988 | locus YGR229C, strain SMI1, stronger effect = lower value 1 | locus YGR252W, strain gcn5, stronger effect = lower value 0.992 | locus YHR013C, strain ard1, stronger effect = lower value 0.958 | locus YHR027C, strain rpn1, stronger effect = lower value 1 | locus YHR030C, strain SLT2, stronger effect = lower value 0.991 and 0.972 | locus YHR079C, strain IRE1 (second series), stronger effect = lower value 0.989 | locus YHR079C, strain IRE1, stronger effect = lower value 0.985 | locus YHR094C, strain hxt1, stronger effect = lower value 0.996 | locus YHR129C, strain ARP1, stronger effect = lower value 0.995 | locus YHR142W, strain chs7, stronger effect = lower value 0.99 | locus YHR200W, strain rpn10, stronger effect = lower value 0.987 | locus YIL066C, strain RNR3, stronger effect = lower value 0.973 | locus YIL073C, strain SPO22, stronger effect = lower value 0.95 | locus YIL125W, strain kgd1, stronger effect = lower value 0.987 | locus YIR030C, strain dcg1, stronger effect = lower value 0.983 | locus YJL092W, strain hpr5, stronger effect = lower value 0.987 | locus YJL095W, strain BCK1 (second series), stronger effect = lower value 0.973 | locus YJL095W, strain BCK1, stronger effect = lower value 1.04 and 0.987 | locus YJL115W, strain asf1, stronger effect = lower value 0.992 | locus YJL129C, strain trk1, stronger effect = lower value 0.973 | locus YJL134W, strain LCB3, stronger effect = lower value 0.982 | locus YJL154C, strain vps35, stronger effect = lower value 0.98 | locus YJL164C, strain tpk1, stronger effect = lower value 1.01 | locus YJL166W, strain qcr8, stronger effect = lower value 0.998 | locus YJL168C, strain set2, stronger effect = lower value 0.996 | locus YJL187C, strain SWE1 (second series), stronger effect = lower value 0.967 | locus YJL187C, strain SWE1, stronger effect = lower value 0.987 | locus YJR043C, strain POL32, stronger effect = lower value 1 | locus YJR066W, strain TOR1, stronger effect = lower value 0.88
